# Screens deposited in PubChem BioAssay by several laboratories.
# CF NFkB block: inhibitors of PAF-induced NF-kB signaling, primary screen, cell-based, GFP fluorescence, uHTS; KKLEB NF-kB-GFP reporter, GFP fluorescence overnight; inhibition, % at 5 µM; hit rate 0.86% among 360,000;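 active = at least 50% inhibition at 5 µM, scaled per plate between neutral and stimulator controls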;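 also: PAF is a Pseudomonas aeruginosa culture filtrate used as stimulus; plate controls were PAF-stimulated DMSO wells for no effect and unstimulated DMSO wells for full effect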
# HIF-2a block: HIF-2a reporter inhibitors, primary screen, luminescence, 786-0 RCC cells; 786-0 RCC cells HIF-2a reporter, luciferase luminescence, overnight; inhibition, % at 18.8 µM; hit rate 0.72% among 360,000;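 active = inhibition of the luminescence signal of 40% or more relative to plate controls, in a single-dose primary screen at 18.75 µM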
# LGR2 antag: inhibitors of bursicon-induced LGR2 CRE-luciferase signal, primary screen, cell-based, HEK293, CRE-luciferase reporter, bursicon stimulation. Drosophila bursicon receptor LGR2 (rickets). bursicon-stimulated, 4 h. inhibition, % at 9.99 µM. hit rate 0.35% among 380,000. AID 720647, 2013;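 active = drop in luminescence signal, shown as inhibition above about 50% in the replicate tests, limit read from the data, passing the limit was not always enough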;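 also: agonist challenge used bursicon conditioned medium at about half maximal strength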
# TWEAK-Fn14 inh: inhibitors of TWEAK-Fn14 signaling, primary screen, luciferase reporter cells, uHTS; TWEAK-stimulated Fn14 reporter cells, luciferase luminescence, 8 h; inhibition, % at 10 µM; hit rate 2% among 360,000; in the data active = inhibition above about 50%
# KKLEB cytotox: cytotoxicity in KKLEB CF airway cells, primary screen, cytotoxicity control for CF NF-kB inhibitor project, cell-based, uHTS, fluorescence assay plates; KKLEB CF airway cells viability, ATPlite luminescence, overnight; stronger effect = lower value; cells stimulated with P. aeruginosa culture filtrate; hit rate 0.36% among 360,000; activity change (cytotoxicity), % at 5 µM;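 active = corrected activity change at or below -50% at 5 µM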
# hiPSC survival: enhancers of single-cell hiPSC survival, primary screen, ATPlite luminescence; 100% = ROCK inhibitor wells, 0% = DMSO; survival enhancement, % at 20 µM; hit rate 0.044% among 360,000; AID 602274, 2012; in the data active = survival enhancement above about 18%;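 also: cells exposed to compounds for 16 hours before the ATP read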
# HIF-2a conf: HIF-2a reporter inhibitor retest, confirmation, luminescence, 786-0 RCC cells; HIF-2a luciferase reporter luminescence, overnight; hit rate 56% among 1,800; inhibition, % at 18.8 µM; shares compounds with HIF-2a block;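 active = mean inhibition across four replicates of at least 40 percent at the single tested concentration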
# HIF-1a counter: HIF-1a luciferase reporter signal reduction – MiaPaCa-2 cells, single concentration, counter-screen for HIF-2a inhibitor project, confirmation; shares compounds with HIF-2a block; MiaPaCa-2 HIF-1a luciferase reporter, desferoxamine, overnight; inhibition, % at 18.8 µM; hit rate 72% among 1,800; AID 651589, 2012;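 active = mean inhibition of the reporter signal across four replicates at the single tested dose of 50% or more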
# * = called active by the depositor; / = no result shown. An excerpt weighted towards active compounds, which were near 2.3% of everything screened.
SMILES,CF NFkB block,HIF-2a block,LGR2 antag,TWEAK-Fn14 inh,KKLEB cytotox,hiPSC survival,HIF-2a conf,HIF-1a counter
Cc1ccc(-n2nnc3c(=O)oc4ccccc4c32)cc1,18,52*,-7,-14,1,-1,15,30
COc1cc(OC)cc(C(=O)Oc2ccc(/C=N/Nc3nc4ccccc4s3)cc2OC)c1,-8,-198,-38,-27,-5,1,/,/
CCOc1ccc(/C=N/N2C(=O)C(CC(=O)Nc3ccc(F)cc3F)SC2=NC)cc1OC (stereo not drawn),10,49*,-3,-2,3,1,-4,-6
CC(=O)O[C@@H]1C[C@H]2C(C)(C)C(=O)C=C[C@]2(C)[C@H]2CC[C@@]3(C)[C@H](c4ccoc4)OC(=O)[C@H]4O[C@]43[C@@]21C,28,58*,47,33,19,2,49*,77*
Cc1nn(-c2ccccc2)c(C)c1NS(=O)(=O)c1ccccc1,3,41*,/,5,6,0,34,14
O=C(C[C@@H]1CC[C@H]2[C@@H](COC[C@@H](O)CN2S(=O)(=O)c2ccc(Cl)cc2)O1)NCCN1CCCCC1,/,/,-9,/,/,/,/,/
CC(C)CC#Cc1cnc2c(c1)C(=O)N([C@H](C)CO)C[C@@H](C)[C@H](CN(C)C(=O)CN1CCOCC1)O2,/,/,8,/,/,/,/,/
COc1ccc2c3c([nH]c2c1)[C@@H](CO)N(C(=O)C1CCOCC1)CC31CN(Cc2cccc(F)c2)C1,/,/,-15,/,/,/,/,/
O=C(NCCc1ccc(Cl)cc1)c1ccc2c(c1)OCO2,-10,-216,-123,-5,-5,0,/,/
O=C(Nc1ccc(N2CCOCC2)cc1)c1cnccn1,-15,53*,70*,81*,-4,-1,71*,22
Nc1cc(OC(=O)c2ccc(F)cc2)nn1S(=O)(=O)c1ccccc1,5,53*,-9,1,0,0,-8,5
Cc1ccc(Oc2ccc(OCC(=O)Nc3ccncc3)cc2)cc1,-4,55*,14,39,-6,-2,77*,50*
COc1ccccc1-c1nnc2sc(-c3cnccn3)nn12,-7,-9,0,-5,0,-1,/,/
FC(F)(F)c1nc2ccccc2n2c(-c3ccc(Cl)cc3)nnc12,76*,46*,/,15,-56*,-1,25,86*
Cc1ccc(OCC(=O)c2cc(C)n(Cc3cccs3)c2C)c([N+](=O)[O-])n1,5,58*,11,3,0,0,72*,95*
COC(=O)N1C(=O)[C@](c2ccccc2)(C(C)C)N1C(=O)OC,36,32,12,26,-2,1,/,/
O=C(C[C@H]1C=C[C@@H](NC(=O)C2CC2)[C@@H](CO)O1)NCc1ccncc1,/,/,3,/,/,/,/,/
Cc1c(CCC(=O)N[C@@H](CC(C)C)C(=O)O)c(=O)oc2cc3oc4c(c3cc12)CCCC4,-18,65*,-20,38,4,0,75*,38
CCOC(=O)Cc1csc(N/N=C/c2ccc(C(F)(F)F)cc2)n1,13,58*,-15,45,-2,-1,58*,17
COC(=O)c1cc(=O)n(Cc2ccc3c(c2)OCO3)c(=Nc2ccc(F)c(Cl)c2)s1,44,53*,4,31,-15,2,6,59*
Cc1ccc(COc2ccc(-c3nnco3)cc2)cc1,-7,-356,-84,-8,6,0,/,/
Cc1ccc(-c2cc(C(=O)N3CC(C)OC(C)C3)c3ccccc3n2)o1 (stereo not drawn),3,-30,-6,6,-7,0,/,/
C[C@@H]1CN([C@@H](C)CO)C(=O)c2cccc(NS(=O)(=O)c3ccc(Cl)cc3)c2O[C@@H]1CN(C)S(=O)(=O)c1cn(C)cn1,/,/,22,/,/,/,/,/
